The text below walks through data of PubChem BioAssay (Tox21).

Results filed as inconclusive are left out. Where a call stands in place of a potency, no number is given. Where a structure was tested more than once in an assay, its records may differ in their call. The source made the active and inactive calls. The call rests on the fitted dose curve; in most records, active means well fitted curve in the direction sought with a large enough effect in the repeat runs; inconclusive means weak or mixed curves; inactive means no such curve, though single readings can be large; an effect the other way counts as inactive or inconclusive.
Potency means the concentration at half of the fitted maximal effect.

The first assay is described as follows: A CellTox Green Cytotoxicity Assay to monitor cytotoxicity in HEK293 cells - 8 hour (AID 1224884). Further: nearly all actives have a fitted effect of over 35% in size. The settings on record: CellTox Green fluorescence; series mostly up to 76.8 µM. In a few lines:
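Read-out: fluorescence of a cell-impermeant cyanine dye staining DNA of dead cells, proportional to cytotoxicity. HEK293, 600 cells/well with reagent, compound (23 nL DMSO) added after 5 h; reads at 0, 8, 16, 24, 32, 40 h.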
Consider `CCC(=O)CC(C)CC` (stereo not given), for which the cytotoxicity increase is 19.1% [at 0.29 µM] (inactive).
In the case of `C=C/C=C/C=C/CCCCC`, the cytotoxicity increase was -3.53% [at 15.8 µM] (inactive).
In the case of `CCCCCCCC/C=C\CCCCCCCC(=O)NCc1ccc(O)c(OC)c1`, the Potency result was “inactive”.
With `O=S(O)O`, the cytotoxicity increase is 0.551% [at 15.8 µM] (inactive).
Turning to `NCCCCCCNCCCCCCN`, the Potency result was “inactive”.
Still for that read-out and setting: then `C=CC/C=C/C/C=C/C/C=C/C`, with “inactive”.
`CCCCN(C)C`: the Potency entry is “inactive”.
As for `CC(NCCC(c1ccccc1)c1ccccc1)c1ccccc1` (stereo not given), the Potency result is “inactive”.
Turning to `CCCCCCCCCCCCCCCC`, the Potency entry is “inactive”.
With `O=C1OC(OC(=O)c2cccnc2Nc2cccc(C(F)(F)F)c2)c2ccccc21` (stereo not given), the Potency entry was “inactive”.
Turning to `CN1[C@@H]2CC[C@H]1CC(OC(=O)C(CO)c1ccccc1)C2` (stereo not given in full), the Potency entry is “inactive”.
For the molecule `CC(COC(=O)c1ccccc1)OC(=O)c1ccccc1` (stereo not given), the Potency entry was “inactive”.
`CCOC(=O)CN`: the Potency entry is “inactive”.
Regarding `CCOC(/C=C(\C)CCC=C(C)C)OCC`, the Potency result is “inactive”.
As to `CCC1CCCCC1`, the Potency result is “inactive”.
With `CCCCCCCCCCCCCCNCCO`, the Potency is 21.3 µM (active).
As to `O=C1c2c(O)ccc(O)c2C(=O)c2c(NCCNCCO)ccc(NCCNCCO)c21`, the Potency entry is “inactive”.
`C=CC(C)(CCC=C(C)C)OC(=O)/C=C/c1ccccc1` (stereo not given): the Potency is 38.9 µM (active).
Turning to `COc1nccnc1CC(C)C`, the Potency entry is “inactive”.
Turning to `CCCCC(CC)COC(=O)c1ccc(O)cc1` (stereo not given), the Potency was 43.5 µM (active).
On to `Clc1ccccc1CN1CCc2sccc2C1`, for which the Potency result is “inactive”.
On to `Clc1ccc(C(c2ccccc2Cl)C(Cl)Cl)cc1` (stereo not given), for which the Potency result is “inactive”.
With `CCC(C)c1ccccc1` (stereo not given), the Potency entry was “inactive”.
Take `CCCCCCCOC(=O)c1ccccc1C(=O)OCCCCCCC`: the Potency result was “inactive”.
Turning to `COCC(=O)O[C@]1(CCN(C)CCCc2nc3ccccc3[nH]2)CCc2cc(F)ccc2[C@@H]1C(C)C`, the Potency entry was “inactive”.
Take `CC(C)=C1CC[C@@H](C)CC1=O`: the Potency entry is “inactive”.
Consider `SCCCCCCCCS`, for which the Potency result is “inactive”.

Another assay can be described thus: qHTS RealTime-Glo MT Cell Viability Assay in HepG2 cells - 16 hour (AID 1224885). Further: nearly all actives have a fitted effect of over 50% in size. The settings on record: RealTime-Glo luminescence; series mostly up to 76.8 µM. In a few lines:
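Real-time, nonlytic viability: 600 HepG2 cells/well mixed with NanoLuc enzyme plus prosubstrate; 5 h settle, compound (DMSO) added by pintool; luminescence monitored over 40 h at 37 C.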
On the technique in general: qHTS replaces the single test concentration by a dilution series.
Take `C=C/C=C/C=C/CCCCC`: the activity change, negative = cytotoxic was -10.1% [at 15.8 µM] (inactive).
As for `Oc1c(Br)cc(Br)c2cccnc12`, the Potency entry was “inactive”.
Regarding `CCCOc1sc(C(=O)N2CCC(c3cc(CN)ccc3F)CC2)c(C)c1Br`, the Potency was 22.5 µM (active).
Regarding `NCCCCCCNCCCCCCN`, the Potency entry is “inactive”.
Regarding `C=CC/C=C/C/C=C/C/C=C/C`, the Potency result was “inactive”.
For `C=CCCCCCCC=C`, the Potency result is “inactive”.
The same measure, in the same setting: then `CC(NCCC(c1ccccc1)c1ccccc1)c1ccccc1` (stereo not given), with 21.3 µM (active).
Take `CCCCCCCCCCCCCCCC`: the Potency entry is “inactive”.
On to `CCc1cccc(CC)c1NC(=O)C(=O)O`, for which the Potency entry is “inactive”.
`O=C1OC(OC(=O)c2cccnc2Nc2cccc(C(F)(F)F)c2)c2ccccc21` (stereo not given): the Potency entry is “inactive”.
For `CN1[C@@H]2CC[C@H]1CC(OC(=O)C(CO)c1ccccc1)C2` (stereo not given in full), the Potency entry is “inactive”.
On to `CCOC(=O)CN`, for which the Potency result was “inactive”.
Same read-out and setting: the same measure for `CCOC(/C=C(\C)CCC=C(C)C)OCC`: “inactive”; for `CCC1CCCCC1`: “inactive”; for `CCCCCCCCCCCCCCNCCO`: 19 µM (active).
As for `O=C1c2c(O)ccc(O)c2C(=O)c2c(NCCNCCO)ccc(NCCNCCO)c21`, the Potency is 19 µM (active).
For the molecule `COc1nccnc1CC(C)C`, the Potency result is “inactive”.
The same measure, in the same setting: the same measure for `CCCCC(CC)COC(=O)c1ccc(O)cc1` (stereo not given): “inactive”.
Same read-out and setting: then `Clc1ccccc1CN1CCc2sccc2C1`, with “inactive”; and `CCC(C)c1ccccc1` (stereo not given), with “inactive”; and `CCCCCCCOC(=O)c1ccccc1C(=O)OCCCCCCC`, with “inactive”.
Take `O[C@@H](c1cc(C(F)(F)F)nc2c(C(F)(F)F)cccc12)[C@H]1CCCCN1`: the Potency was 21.3 µM (active).
Consider `CC(C)=C1CC[C@@H](C)CC1=O`, for which the Potency entry was “inactive”.

The next assay can be described thus: qHTS RealTime-Glo MT Cell Viability Assay in HEK293 cells - 24 hour (AID 1224886). Further: nearly all actives have a fitted effect of over 50% in size. On activity change, negative = cytotoxicity: top concentration of the series differs between compounds. The settings on record: RealTime-Glo luminescence; series mostly up to 76.8 µM. In a few lines: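 Cells + reagent dispensed (600 cells/well, HEK293) → 5 h at 37 C/5% CO2 → 23 nL compound in DMSO pinned → 40 h at 37 C → luminescence read at 0, 8, 16, 24, 32, 40 h.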
`CCC(=O)CC(C)CC` (stereo not given): the activity change, negative = cytotoxicity was -3.03% [at 0.29 µM] (inactive).
Turning to `C=C/C=C/C=C/CCCCC`, the activity change, negative = cytotoxicity is 13% [at 15.8 µM] (inactive).
For the molecule `Oc1c(Br)cc(Br)c2cccnc12`, the Potency result was “inactive”.
Turning to `CCCCCCCC/C=C\CCCCCCCC(=O)NCc1ccc(O)c(OC)c1`, the Potency was 2.39 µM (active).
Same read-out and setting: then `CCCOc1sc(C(=O)N2CCC(c3cc(CN)ccc3F)CC2)c(C)c1Br`, with 20 µM (active).
In the case of `O=S(O)O`, the activity change, negative = cytotoxicity is 11.2% [at 15.8 µM] (inactive).
`NCCCCCCNCCCCCCN`: the Potency result is “inactive”.
On to `C=CC/C=C/C/C=C/C/C=C/C`, for which the Potency result was “inactive”.
For the molecule `C=CCCCCCCC=C`, the Potency result is “inactive”.
Turning to `CCCCN(C)C`, the Potency result was “inactive”.
Turning to `CC(NCCC(c1ccccc1)c1ccccc1)c1ccccc1` (stereo not given), the Potency is 19 µM (active).
Same read-out and setting: then `CCCCCCCCCCCCCCCC`, with “inactive”; and `CCc1cccc(CC)c1NC(=O)C(=O)O`, with “inactive”; and `O=C1OC(OC(=O)c2cccnc2Nc2cccc(C(F)(F)F)c2)c2ccccc21` (stereo not given), with “inactive”.
The same measure, in the same setting: the same measure for `CN1[C@@H]2CC[C@H]1CC(OC(=O)C(CO)c1ccccc1)C2` (stereo not given in full): “inactive”.
On to `CC(COC(=O)c1ccccc1)OC(=O)c1ccccc1` (stereo not given), for which the Potency result is “inactive”.
On to `CCOC(=O)CN`, for which the Potency entry is “inactive”.
Turning to `COC(=O)CC(C)CCC=C(C)C` (stereo not given), the Potency result was “inactive”.
For `CCCCCCCC(=O)OCC`, the Potency result is “inactive”.
Take `CCOC(/C=C(\C)CCC=C(C)C)OCC`: the Potency result is “inactive”.
`CCC1CCCCC1`: the Potency result is “inactive”.
Regarding `CCCCCCCCCCCCCCNCCO`, the Potency is 15.1 µM (active).
On the same count and under the same terms, then `O=C1c2c(O)ccc(O)c2C(=O)c2c(NCCNCCO)ccc(NCCNCCO)c21`, with 0.0601 µM (active).
As for `Cc1c(-c2ccc(O)cc2)n(Cc2ccc(OCCN3CCCCCC3)cc2)c2ccc(O)cc12`, the Potency was 2.68 µM (active).
As to `C=CC(C)(CCC=C(C)C)OC(=O)/C=C/c1ccccc1` (stereo not given), the Potency result is “inactive”.
Take `COc1nccnc1CC(C)C`: the Potency entry was “inactive”.
`CCCCC(CC)COC(=O)c1ccc(O)cc1` (stereo not given): the Potency was 54.7 µM (active).
`Cc1c(C(=O)O)cccc1[N+](=O)[O-]`: the Potency entry is “inactive”.
Turning to `Clc1ccc(C(c2ccccc2Cl)C(Cl)Cl)cc1` (stereo not given), the Potency is 38.9 µM (active) and inactive.
For the molecule `CCC(C)c1ccccc1` (stereo not given), the Potency entry was “inactive”.
With `CCCCCCCOC(=O)c1ccccc1C(=O)OCCCCCCC`, the Potency entry was “inactive”.
For the molecule `COCC(=O)O[C@]1(CCN(C)CCCc2nc3ccccc3[nH]2)CCc2cc(F)ccc2[C@@H]1C(C)C`, the Potency is 6.01 µM (active).
Same read-out and setting: then `O[C@@H](c1cc(C(F)(F)F)nc2c(C(F)(F)F)cccc12)[C@H]1CCCCN1`, with 7.56 µM (active).
Turning to `CC(C)=C1CC[C@@H](C)CC1=O`, the Potency result is “inactive”.
Same read-out and setting: then `SCCCCCCCCS`, with “inactive”.
